From PubChem BioAssay (Tox21) come the findings set out here.

Inconclusive results are not listed. A call without a number means that no potency is given here. Unmarked numbers belong to inactive results. Calls of active or inactive are those of the source. The call rests on the fitted dose curve.

This assay in a line: qHTS assay to identify small molecule agonists or antagonists of the thyroid stimulating hormone receptor (TSHR) signaling pathway - wild type cell line counter screen (AID 1259384). The conditions noted are these: HEK293 wild type, cAMP HTRF counter-screen; series mostly up to 92.4 µM; cAMP activity change: at the top concentration. An excerpt:
U.S. Tox21 Program National Center for Advancing Translational Sciences [NCATS] NIH Chemical Genomics Center [NCGC] U.S. Environmental Protection Agency [EPA] National Institutes of Environmental Health Sciences [NIEHS] National Toxicology Program [NTP] U.S. Food and Drug Administration [FDA] Tox21 Assay Overview: TSHR is the receptor for thyrotropin (thyroid stimulating hormone or TSH), a member of the glycoprotein hormone family. TSH is released by the anterior pituitary gland and is the main regulator of thyroid gland growth and development. Upon binding circulating thyrotropin, a G-protein signal cascade activates adenylyl cyclase and […] cAMP concentration is increased. cAMP is a key second messenger involved extensively in cellular signal transduction pathways associated with the majority of G-protein coupled receptors (GPCRs). The activation of these GPCRs by neurotransmitters, lipids, nucleotides, peptides and hormones results in the activation or the inhibition of plasma membrane-bound adenylate cyclase through heterotrimeric G-proteins. A cell-based TSHR-Hek293 assay can be used to identify TSHR agonists. To eliminate the false positive compounds identified from screening a cell-based TSHR-Hek293 cell line, cAMP assay in a wild type Hek293 cells was used as a counter screening.
Tox21 Assay Protocol Summary: Hek293 cells (wild type) were dispensed at 800 cells/4 uL/well in 1536-well white plates using a Multidrop dispenser. After the assay plates were incubated at a 37 C/5% CO2 incubator for 18 hrs, 23 nL of compounds dissolved in DMSO, positive controls or DMSO only was transferred to the assay plate by a pin tool, followed by 1 ul medium containing Ro20-1724. After 30 min of incubation at room temperature, 2.5 ul/well of cAMP-d2 and 2.5 ul/well of anti-cAMP-cryptate were added respectively into the assay plates using a Flying Reagent Dispenser. The plates were incubated at room temperature for 1 hr. The fluorescence intensity in the plates was measured using an Envision plate reader. Each test compound was measured at 15 concentrations and in triplicates.
In the case of `OC1CCCCC1`, the Potency entry is “inactive”.
On to `CCCOCC(C)O` (stereo not given), for which the Potency entry was “inactive”.
For the molecule `CC1(C)C(=O)N(Cl)C(=O)N1Cl`, the Potency result was “inactive”.
As to `CCCN(CCC)C(=O)SCC`, the Potency entry is “inactive”.
Same read-out and setting: in the case of `N#CCC(=O)O` it was “inactive”; in that of `CCc1cccc(O)c1`, “inactive”.
With `CCN(CC)CCNC(=O)c1ccc(N)cc1`, the Potency entry was “inactive”.
On to `Cc1ccccc1Cl`, for which the Potency result is “inactive”.
The same measure, in the same setting: to `O=C(O)C1=NN(c2ccc(S(=O)(=O)O)cc2)C(=O)C1` belongs “inactive”; to `CC(=O)OCc1ccc2c(c1)OCO2`, “inactive”; to `C=C(C)CC(C)(C)C`, “inactive”.
The same measure, in the same setting: in the case of `O=c1n(CCCN2CCN(c3cccc(Cl)c3)CC2)nc2ccccn12` it was “inactive”.
Still for that read-out and setting: in the case of `COC(=O)/C=C\C(=O)OC` it was “inactive”.
Take `CCCCCNCCCCC`: the Potency entry is “inactive”.
For `C[Si](C)(C)N[Si](C)(C)C`, the Potency entry was “inactive”.
The same measure, in the same setting: in the case of `CCn1cc(C(=O)O)c(=O)c2cc3c(cc21)OCO3` it was “inactive”; in that of `Cc1cc(C)c(O)c(C)c1`, “inactive”; in that of `CC1(C)[C@@H](O[C@H]2O[C@H](C(=O)O)[C@@H](O)[C@H](O)[C@H]2O[C@@H]2O[C@H](C(=O)O)[C@@H](O)[C@H](O)[C@H]2O)CC[C@]2(C)[C@H]3C(=O)C=C4[C@@H]5C[C@@](C)(C(=O)O)CC[C@]5(C)CC[C@@]4(C)[C@]3(C)CC[C@@H]12`, “inactive”.
As for `CC(=O)OC[C@H]1O[C@@](COC(C)=O)(O[C@H]2O[C@H](COC(C)=O)[C@@H](OC(C)=O)[C@H](OC(C)=O)[C@H]2OC(C)=O)[C@@H](OC(C)=O)[C@@H]1OC(C)=O`, the Potency result is “inactive”.
As for `CC(C)c1ccc(C(C)C)cc1`, the Potency entry was “inactive”.
As to `Cc1ccc(C)c(S(=O)(=O)O)c1`, the Potency result was “inactive”.
Turning to `Nc1cccc(N)n1`, the “cAMP activity change” value is -0.0613%.
In the case of `NCCNCCNCCN`, the Potency entry was “inactive”.
Same read-out and setting: in the case of `CC(=O)Nc1ccc(CC(=O)O)cc1` it was “inactive”.
On the same count and under the same terms, in the case of `CC(C)=CCC/C(C)=C/C=O` it was “inactive”; in that of `OC[C@H]1O[C@@H](Oc2ccc(O)cc2)[C@H](O)[C@@H](O)[C@@H]1O`, “inactive”.
For `NC1CCCCC1N` (stereo not given), the Potency entry was “inactive”.
In the case of `OCC(CO)(CO)CO`, the Potency entry was “inactive”.
Same read-out and setting: in the case of `Brc1ccc(Oc2ccc(Br)cc2)cc1` it was “inactive”; in that of `CC(=O)CC(=O)N(C)C`, “inactive”.
The same measure, in the same setting: to `O=c1c(O)c(-c2ccc(O)c(O)c2)oc2cc(O)cc(O)c12` belongs “inactive”.
As to `COc1ccc([C@@H]2CC(=O)c3c(O)cc(O[C@@H]4O[C@H](CO[C@@H]5O[C@@H](C)[C@H](O)[C@@H](O)[C@H]5O)[C@@H](O)[C@H](O)[C@H]4O)cc3O2)cc1OC`, the Potency result is “inactive”.
For the molecule `Clc1cccc(Cl)c1NC1=NCCN1`, the Potency result is “inactive”.
Consider `CC(=O)OC/C=C(\C)CCC=C(C)C`, for which the Potency entry was “inactive”.
In the case of `CC(=O)c1nccs1`, the Potency entry is “inactive”.
For the molecule `O=C1C(N(CO)C(=O)NCO)N(CO)C(=O)N1CO` (stereo not given), the Potency result was “inactive”.
With `Nc1cccc(C(F)(F)F)c1`, the Potency result is “inactive”.
`COC(=O)OC`: the Potency result was “inactive”.
As to `Cc1cc(CC(=O)O)n(C)c1C(=O)c1ccc(Cl)cc1`, the Potency entry is “inactive”.
With `O=C1O[C@H]([C@H](O)CO)C(O)=C1O`, the Potency result was “inactive”.
